# The supplement of paper PMC12024424
# Structures can show the parent of a compound that is named as a salt.
# Legend:
# [1] = test system: Staphylococcus aureus Sa2 (MRSA, cystic fibrosis isolate); test: growth reduction vs untreated control (OD550); higher = stronger antibacterial activity; details: 0.1 mM; 24 h
# Description: (§1)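 Single-dose screen of the MedChem Express Drug Repurposing Library (0.1 mM, 1% DMSO) against planktonic MRSA S. aureus Sa2 (CF isolate) in TSB in 96-well plates, 37 °C aerobic, 24 h. Assays were run in triplicate and repeated twice.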
# [2] = test system: Staphylococcus aureus Sa2 (MRSA, cystic fibrosis isolate); test: growth reduction vs untreated control (viable cell count); higher = stronger antibacterial activity; extreme values may be limits of the assay; details: 0.1 mM; 24 h
# Description: as §1
Compound,growth reduction [1] [%],growth reduction [2] [%]
CC/C(=C(/c1ccc(/C=C/C(=O)O)cc1)c1ccc2[nH]ncc2c1)c1ccc(F)cc1Cl [Brilanestrant],96.6,100
O=C(O)c1ccc2nc(-c3cc(Cl)cc(Cl)c3)oc2c1 [Tafamidis meglumine],93.9,98
CCCCCCCCCCCCCCCCOP(=O)([O-])OCC[N+](C)(C)C [Miltefosine],100,100
CCCCCCNC(=O)n1cc(F)c(=O)[nH]c1=O [Carmofur],100,100
Cc1nc2sccn2c(=O)c1CCN1CCC(=C(c2ccc(F)cc2)c2ccc(F)cc2)CC1 [Ritanserin],97.5,100
c1cn2cc(-c3ccc4cn[nH]c4c3)nc(Nc3ccc(N4CCOCC4)cc3)c2n1 [Entospletinib],100,96
O=C1Nc2ccc(Cl)cc2[C@@](C#CC2CC2)(C(F)(F)F)O1 [Efavirenz],96.6,98
Cc1cc2c(cc1CC(=O)c1sccc1S(=O)(=O)Nc1onc(C)c1Cl)OCO2 [Sitaxsentan (sodium)],98,90
CC(C)=CCC/C(C)=C/CC/C(C)=C/CSc1ccccc1C(=O)O [Salirasib],100,100
CC(C(=O)O)c1ccc2c(c1)CC(=O)c1ccccc1S2 (stereo not drawn) [Zaltoprofen],96.7,98
CC(C)(C)C#Cc1cc(N(C(=O)[C@H]2CC[C@H](C)CC2)[C@H]2CC[C@H](O)CC2)c(C(=O)O)s1 [Lomibuvir],91.1,95
CC(=O)OCC(=O)[C@@]1(O)CC[C@H]2[C@@H]3CCC4=CC(=O)C=C[C@]4(C)[C@H]3C(=O)C[C@@]21C [Prednisone acetate],97.7,100
COc1cc2c(Oc3ccc(NC(=O)C4(C(=O)Nc5ccc(F)cc5)CC4)cc3F)ccnc2cc1OCCCN1CCOCC1 [Foretinib],94.8,99
COCc1c(C(C)C)nc(C(C)C)c(/C=C/[C@@H](O)C[C@@H](O)CC(=O)O)c1-c1ccc(F)cc1 [Cerivastatin (sodium)],93.6,99
COc1cc2ncnc(Nc3ccc(F)c(Cl)c3)c2cc1NC(=O)/C=C/CN1CCCCC1 [Dacomitinib],100,100
CCCCCCCCc1ccc(CCC(N)(CO)CO)cc1 [Fingolimod],100,100
C#C[C@]1(OC(C)=O)CC[C@H]2[C@@H]3CCC4=C[C@@H](OC(C)=O)CC[C@@H]4[C@H]3CC[C@@]21C [Ethynodiol diacetate],92.7,94
CCN(CC)CCOc1ccc(C(=C(Cl)c2ccccc2)c2ccccc2)cc1 [Clomiphene (citrate)],100,100
Cc1ccc(-c2cc(C(F)(F)F)nn2-c2ccc(S(N)(=O)=O)cc2)cc1 [Celecoxib],95.6,90
CC(C)/N=c1\cc2n(-c3ccc(Cl)cc3)c3ccccc3nc-2cc1Nc1ccc(Cl)cc1 [Clofazimine],100,100
Cc1ccc(-c2c(C(=O)CCl)n(CCCO)c3ncnc(N)c23)cc1,99.8,100
CCCCCCCCCCCCCCCCCCOP(=O)([O-])OC1CC[N+](C)(C)CC1 [Perifosine],96.9,100
COc1cc(NS(C)(=O)=O)ccc1Nc1c2ccccc2nc2ccccc12 [Amsacrine (hydrochloride)],93.4,100
COC(=O)[C@]12CCC(C)(C)C[C@H]1[C@H]1C(=O)C=C3[C@@]4(C)C=C(C#N)C(=O)C(C)(C)[C@@H]4CC[C@@]3(C)[C@]1(C)CC2 [Bardoxolone methyl],100,100
COc1cccc(-c2ccc(NC(=O)C3=C(C(=O)O)CCC3)c(F)c2)c1 [Vidofludimus],93,99
CCCCc1oc2ccc(NS(C)(=O)=O)cc2c1C(=O)c1ccc(OCCCN(CCCC)CCCC)cc1 [Dronedarone],96.5,100
CCCCCNC(=N)N/N=C/c1c[nH]c2ccc(OC)cc12 [Tegaserod (maleate)],100,100
CCCCCOc1ccccc1/C(=C\SC)n1ccnc1 [Neticonazole],100,100
C=C(C)[C@@H]1CC[C@]2(C(=O)O)CC[C@]3(C)[C@H](CC[C@@H]4[C@@]5(C)CC[C@H](OC(=O)CC(C)(C)C(=O)O)C(C)(C)[C@@H]5CC[C@]43C)[C@@H]12 [Bevirimat],96.7,100
